Data reported in PubChem BioAssay (NCATS).
Where “and” joins values, the source holds several entries; their conditions need not be identical. Identical values can stand only once. Inconclusive results are not listed. Calls of active or inactive are those of the source. Unless noted, calls come from the whole dose curve; as a rule, active = well fitted curve in the direction sought with a large enough effect; inconclusive = small, poorly fitted or top-dose-only effect, or another doubt; inactive = no such curve, though single readings can be large; an effect the other way counts as inactive or inconclusive.

Key:
[1] = Cell Viability - MRC5 (AID 434; calls by dose curve;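 note: potency is the fitted concentration of half-maximal effect; cells exposed to compound for 40 hours at 37 °C; potency reflects cytotoxicity seen as loss of intracellular ATP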); conditions: MRC5 lung fibroblast viability, qHTS
Summary of the method: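 AC50 values come from Hill-equation fits of intracellular ATP loss, measured by CellTiter-Glo luminescence. Normal lung fibroblasts (MRC5) had 40 hr compound treatment at 37 C, normalized between DMSO and 100 uM tamoxifen.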

[2] = biological target: Estrogen receptor (Homo sapiens) (UniProt P03372); experiment: qHTS assay for small molecule agonists of estrogen receptor alpha signaling (AID 588514; calls by dose curve;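 note: 0% = vehicle only and 100% = reference agonist; nearly all actives have a fitted effect of over 70% in size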)
Summary of the method: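 Read-out: CCF4 fluorescence from a beta-lactamase reporter in ER-alpha-UAS-bla HEK 293 cells after 18 hrs of compound exposure at 37 C. Normalized to 20 nM 17-beta-estradiol (100%) and DMSO (0%).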

[3] = biological target: Glucocorticoid receptor (Homo sapiens) (UniProt P04150); experiment: qHTS assay for small molecule antagonists of glucocorticoid receptor signaling (AID 588533; active = well fitted inhibition curve with a large enough effect in the signal ratio, with a control signal flat, not every such curve was filed as active; the % refers to the signal ratio;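 note: cells stimulated with 2 nM dexamethasone as agonist; % is set by controls: 0 for no effect and ±100 for the full control effect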)
Summary of the method: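 Antagonist-mode qHTS: compound titrations added to GRE-bla HeLa cells, then dexamethasone 2 nM final; 18 h, 37 C. CCF4 FRET fluorescence normalized to dexamethasone and DMSO; IC50 from Hill fit.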

[4] = qHTS assay for small molecule antagonists of peroxisome proliferator-activated receptor delta signaling (AID 588535; active = well fitted inhibition curve with a large enough effect in the signal ratio, with a control signal flat, not every such curve was filed as active; the % refers to the signal ratio;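 for max response: cells co-treated with a PPAR-delta agonist as stimulator during compound exposure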); conditions: HEK293T PPARd-UAS-bla, beta-lactamase FRET ratio, 18 h; 460 nm channel
Summary of the method: (§1)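 Antagonist-mode qHTS using GeneBLAzer PPAR-delta-UAS-bla HEK293T cells; compound exposure 18 hrs at 37 C over a titration. Ratiometric CCF4 fluorescence at 460/530 nm; concentration-response points fitted to the Hill equation.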

[5] = biological target: Peroxisome proliferator-activated receptor delta (Homo sapiens) (UniProt Q03181); experiment: as above
Summary of the method: as §1

[6] = biological target: Peroxisome proliferator-activated receptor gamma (Homo sapiens) (UniProt P37231); experiment: qHTS assay for small molecule antagonists of peroxisome proliferator-activated receptor gamma signaling (AID 588537; active = well fitted inhibition curve with a large enough effect in the signal ratio, with a control signal flat, not every such curve was filed as active; the % refers to the signal ratio;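 note: reporter cells co-stimulated with 50 nM rosiglitazone agonist during compound treatment; % of control where 0% means no effect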)
Summary of the method: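 Cell-based beta-lactamase assay; GW9662 served as the antagonist control. Stimulation used rosiglitazone, final 50 nM, 16 h, 37 C.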

[7] = biological target: Nuclear receptor ROR-gamma (Homo sapiens) (UniProt P51449); experiment: qHTS assay for small molecule antagonists of the retinoid-related orphan receptor gamma (ROR-gamma) signaling pathway (AID 651802);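 note: CHO cells with doxycycline-induced ROR-gamma expression; luciferase reporter luminescence driven by ROR response element; series mostly up to about 92 µM; % is set by controls: 0 for no effect and ±100 for the full control effect; nearly all actives have a fitted effect of over 60% in size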
Summary of the method: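 Luciferase read-out: ONE-Glo luminescence after 30 min at room temperature, following 16hr doxycycline induction at 37C, 5% CO2 of CHO cells with TET-inducible ROR and RORE-LUC reporter; decreased luminescence = reduced reporter activity.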

[8] = biological target: Ubiquitin carboxyl-terminal hydrolase 1 (Homo sapiens) (UniProt O94782); experiment: Inhibitors of USP1/UAF1: Pilot qHTS (AID 504865);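 note: rhodamine fluorescence freed from ubiquitin-rhodamine substrate followed over time; top concentration of the series differs between compounds; % is set by controls: 0 for no effect and ±100 for the full control effect; nearly all actives have a fitted effect of over 35% in size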
Summary of the method: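 In 50mM HEPES pH 7.8 containing 0.5mM EDTA, 1mM TCEP, 0.1 mg/ml BSA and 0.01% Tween-20, 1nM USP1/UAF1 is exposed to compound for 15 min, then Ub-Rho (150nM final) is added and fluorescence is read over time.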

[9] = Cell Viability - LYMP2-007 (AID 979);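 note: cells exposed to compound for 24 h before reading; 0% = DMSO only and the negative end = 92 µM tetraoctylammonium bromide; nearly all actives have a fitted effect of over 60% in size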
Summary of the method: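 qHTS cytotoxicity: 2500 cells/well, 5 hr 37 C settle, compound 24 hr 37 C, CellTiter-Glo 30 min RT, luminescence. Decrease in ATP = toxicity. AC50 by standard Hill equation; tetraoctylammonium bromide positive control.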

[10] = Cell Viability - LYMP2-008 (AID 980);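 note: cells exposed to compound for 24 h at 37 °C; % is set by controls: 0 for no effect and ±100 for the full control effect; nearly all actives have a fitted effect of over 60% in size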
Summary of the method: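 Luminescent ATP read-out (CellTiter-Glo, 30 min RT) after 24 hr compound exposure at 37 C of human lymphoblastoid cells in complete medium. Decrease in ATP taken as cytotoxicity; AC50 derived by standard Hill fit of qHTS concentration-response data.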

[11] = biological target: Bile acid receptor (Homo sapiens) (UniProt Q96RI1); experiment: qHTS assay for small molecule antagonists of farnesoid X receptor signaling (AID 588526; calls by dose curve; note: % is set by controls: 0 for no effect and ±100 for the full control effect)
Summary of the method: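 Beta-lactamase reporter antagonist mode: HEK293T FXR-UAS-bla cells, titrated compound, CDCA stimulation, 16 h 37 C, CCF4 dye 2 h RT. Data normalized to CDCA 50 uM and DMSO; Hill-fit IC50.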

[12] = biological target: Vitamin D3 receptor (Homo sapiens) (UniProt P11473); experiment: qHTS assay for small molecule antagonists of vitamin D receptor signaling (AID 588541; calls by dose curve;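 note: receptor activated by calcitriol during compound treatment; series mostly up to about 77 µM; % is set by controls: 0 for no effect and ±100 for the full control effect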)
Summary of the method: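 Antagonist-mode beta-lactamase reporter assay: HEK293T VDR-UAS-bla cells were exposed to titrated compound alongside 1-alpha,25-dihydroxyvitamin D3 at 3 nM final for 16 h. Values were normalized to the 50 nM agonist control and DMSO basal, with IC50 and efficacy from Hill equation fits.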

[13] = qHTS assay for small molecule agonists of the antioxidant response element (ARE) signaling pathway (AID 651741; active = well fitted activation curve with a large enough effect in the signal ratio; the % refers to the signal ratio; note: potency is the fitted concentration of half-maximal effect; for activation: % of control where 0% means no effect)
Summary of the method: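 Agonist activity is measured as ARE-driven beta-lactamase expression in a stable HepG2 reporter line, using 16 h compound treatment at 37 C and a FRET substrate fluorescence readout after 2 h.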

[14] = qHTS assay for small molecule activators of the nuclear factor-kappa B (NF-kB) signaling pathway (AID 651749; active = well fitted activation curve with a large enough effect in the signal ratio; the % refers to the signal ratio; note: series mostly up to about 77 µM; % of control where 0% means no effect); conditions: NF-kB-bla ME-180 cells, beta-lactamase FRET ratio, 16 h; stronger effect = higher value
Summary of the method: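 FRET-based beta-lactamase detection in ME-180 cells reports NF-kB response-element-driven transcription following overnight (16 hr) compound treatment.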

[15] = qHTS assay to identify small molecules that stimulate interleukin-8 (IL-8) secretion (AID 651758; active = well fitted activation curve with a large enough effect in the signal ratio; the % refers to the signal ratio; note: potency is the fitted concentration of half-maximal effect; for activation: 0% is about no effect)
Summary of the method: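 Secreted IL-8 measured homogeneously by TR-FRET (two labelled anti-IL-8 antibodies, 1-3 h at room temperature) after a 16 h, 37 C compound treatment of THP-1 cells at 2000 cells/well.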

[16] = Cellular Toxicity (caspase-3) Renal Proximal Tubule (AID 667);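 note: cells exposed to compound for 16 hours at 37 °C before detection; 0% = DMSO basal and 100% = 10 µM staurosporine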
Summary of the method: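 AC50 derived by standard Hill fit of concentration-response data, normalized between DMSO basal and 10 uM staurosporine as 100% stimulation. Cells: primary rat kidney proximal tubule, 16 h treatment at 37 °C.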

[17] = qHTS assay for cell viability of the p53RE-bla HCT-116 cell line (AID 743292); note: % is set by controls: 0 for no effect and ±100 for the full control effect; nearly all actives have a fitted effect of over 55% in size
Summary of the method: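 ATP-based luminescent viability (CellTiter-Glo, 30 min RT) after 16 h compound treatment at 37 C of p53RE-bla HCT-116 cells, seeded at 4,000 cells/well and rested 5 h before dosing.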

[18] = MultiTox-Fluor Cytotoxicity Assay - LYMP1-001 - Dead Cells (AID 946)
Summary of the method: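 Cytotoxicity as increased dead-cell protease fluorescence (bis-AAF-R110, 485/520 nm), read 60 min after MultiTox-Fluor reagent. Human lymphoblastoid line exposed 16 h; Hill-fitted AC50, with DMSO as 0% and 15 uM tetraoctylammonium bromide as 100%.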

Vitamin D3 receptor (Homo sapiens), sequence (P11473 whole entry, looked up): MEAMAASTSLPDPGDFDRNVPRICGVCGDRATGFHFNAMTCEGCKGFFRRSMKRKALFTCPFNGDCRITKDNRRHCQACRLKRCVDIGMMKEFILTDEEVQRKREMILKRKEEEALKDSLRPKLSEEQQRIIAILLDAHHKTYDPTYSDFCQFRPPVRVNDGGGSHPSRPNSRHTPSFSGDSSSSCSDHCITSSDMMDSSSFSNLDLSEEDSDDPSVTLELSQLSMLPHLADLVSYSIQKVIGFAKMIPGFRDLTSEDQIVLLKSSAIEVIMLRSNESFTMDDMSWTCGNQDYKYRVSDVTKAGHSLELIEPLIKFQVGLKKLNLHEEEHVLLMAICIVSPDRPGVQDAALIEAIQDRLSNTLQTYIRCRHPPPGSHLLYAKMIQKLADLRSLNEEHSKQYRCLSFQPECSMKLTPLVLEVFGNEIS
Peroxisome proliferator-activated receptor delta (Homo sapiens), sequence (Q03181 whole entry, looked up): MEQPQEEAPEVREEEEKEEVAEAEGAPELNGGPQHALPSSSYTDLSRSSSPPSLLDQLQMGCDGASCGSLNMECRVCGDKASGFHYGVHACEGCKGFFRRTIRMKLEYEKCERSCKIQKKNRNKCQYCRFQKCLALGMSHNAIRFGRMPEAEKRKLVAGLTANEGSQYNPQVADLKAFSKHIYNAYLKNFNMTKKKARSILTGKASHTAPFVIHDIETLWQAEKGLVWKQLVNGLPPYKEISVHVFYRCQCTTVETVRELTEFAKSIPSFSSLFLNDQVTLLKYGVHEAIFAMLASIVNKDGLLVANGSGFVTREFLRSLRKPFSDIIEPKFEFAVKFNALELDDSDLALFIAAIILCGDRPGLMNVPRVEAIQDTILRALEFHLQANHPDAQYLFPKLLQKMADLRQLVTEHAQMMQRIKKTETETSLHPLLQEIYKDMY
Bile acid receptor (Homo sapiens), sequence (Q96RI1 whole entry, looked up): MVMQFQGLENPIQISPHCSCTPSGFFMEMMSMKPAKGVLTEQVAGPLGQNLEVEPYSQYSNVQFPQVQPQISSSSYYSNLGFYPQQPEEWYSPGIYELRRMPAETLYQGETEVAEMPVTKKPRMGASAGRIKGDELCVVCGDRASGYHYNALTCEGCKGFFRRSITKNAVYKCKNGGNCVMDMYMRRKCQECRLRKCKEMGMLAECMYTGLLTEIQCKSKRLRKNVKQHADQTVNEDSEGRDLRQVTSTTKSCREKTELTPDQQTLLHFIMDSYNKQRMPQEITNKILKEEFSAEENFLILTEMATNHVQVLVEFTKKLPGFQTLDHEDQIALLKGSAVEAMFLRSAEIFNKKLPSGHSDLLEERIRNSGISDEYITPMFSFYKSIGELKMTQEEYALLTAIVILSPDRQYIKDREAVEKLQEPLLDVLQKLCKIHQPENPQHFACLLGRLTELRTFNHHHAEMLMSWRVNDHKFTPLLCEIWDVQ
Peroxisome proliferator-activated receptor gamma (Homo sapiens), sequence (P37231 whole entry, looked up): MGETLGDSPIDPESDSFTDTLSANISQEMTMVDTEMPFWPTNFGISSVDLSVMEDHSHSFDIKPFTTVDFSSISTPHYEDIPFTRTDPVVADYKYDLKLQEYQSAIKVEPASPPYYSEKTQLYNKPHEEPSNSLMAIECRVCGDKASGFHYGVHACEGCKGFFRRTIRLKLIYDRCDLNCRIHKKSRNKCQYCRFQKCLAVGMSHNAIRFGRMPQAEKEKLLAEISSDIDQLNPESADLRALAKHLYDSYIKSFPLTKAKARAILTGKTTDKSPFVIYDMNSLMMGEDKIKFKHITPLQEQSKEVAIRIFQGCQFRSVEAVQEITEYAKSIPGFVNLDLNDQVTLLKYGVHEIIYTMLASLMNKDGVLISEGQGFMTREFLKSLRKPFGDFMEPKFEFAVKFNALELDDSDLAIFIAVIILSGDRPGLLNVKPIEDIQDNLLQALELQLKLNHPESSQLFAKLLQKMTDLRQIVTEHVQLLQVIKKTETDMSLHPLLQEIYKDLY
Estrogen receptor (Homo sapiens), sequence (P03372 whole entry, looked up): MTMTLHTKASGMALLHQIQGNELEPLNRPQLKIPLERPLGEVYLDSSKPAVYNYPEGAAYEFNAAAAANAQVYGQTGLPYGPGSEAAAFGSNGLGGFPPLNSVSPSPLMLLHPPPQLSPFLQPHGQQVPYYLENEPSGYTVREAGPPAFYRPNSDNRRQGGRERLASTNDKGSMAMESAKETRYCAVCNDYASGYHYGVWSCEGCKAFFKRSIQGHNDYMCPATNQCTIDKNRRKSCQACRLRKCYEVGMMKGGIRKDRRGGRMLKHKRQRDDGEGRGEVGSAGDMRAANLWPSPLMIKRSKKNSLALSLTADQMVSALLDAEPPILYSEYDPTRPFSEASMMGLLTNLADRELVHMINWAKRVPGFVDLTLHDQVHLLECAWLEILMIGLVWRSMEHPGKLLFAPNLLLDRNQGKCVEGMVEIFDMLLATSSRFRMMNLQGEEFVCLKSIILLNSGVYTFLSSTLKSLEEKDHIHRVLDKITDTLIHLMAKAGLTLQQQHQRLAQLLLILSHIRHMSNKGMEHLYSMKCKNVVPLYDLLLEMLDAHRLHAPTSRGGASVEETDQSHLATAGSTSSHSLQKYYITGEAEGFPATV
Ubiquitin carboxyl-terminal hydrolase 1 (Homo sapiens), sequence (O94782 whole entry, looked up): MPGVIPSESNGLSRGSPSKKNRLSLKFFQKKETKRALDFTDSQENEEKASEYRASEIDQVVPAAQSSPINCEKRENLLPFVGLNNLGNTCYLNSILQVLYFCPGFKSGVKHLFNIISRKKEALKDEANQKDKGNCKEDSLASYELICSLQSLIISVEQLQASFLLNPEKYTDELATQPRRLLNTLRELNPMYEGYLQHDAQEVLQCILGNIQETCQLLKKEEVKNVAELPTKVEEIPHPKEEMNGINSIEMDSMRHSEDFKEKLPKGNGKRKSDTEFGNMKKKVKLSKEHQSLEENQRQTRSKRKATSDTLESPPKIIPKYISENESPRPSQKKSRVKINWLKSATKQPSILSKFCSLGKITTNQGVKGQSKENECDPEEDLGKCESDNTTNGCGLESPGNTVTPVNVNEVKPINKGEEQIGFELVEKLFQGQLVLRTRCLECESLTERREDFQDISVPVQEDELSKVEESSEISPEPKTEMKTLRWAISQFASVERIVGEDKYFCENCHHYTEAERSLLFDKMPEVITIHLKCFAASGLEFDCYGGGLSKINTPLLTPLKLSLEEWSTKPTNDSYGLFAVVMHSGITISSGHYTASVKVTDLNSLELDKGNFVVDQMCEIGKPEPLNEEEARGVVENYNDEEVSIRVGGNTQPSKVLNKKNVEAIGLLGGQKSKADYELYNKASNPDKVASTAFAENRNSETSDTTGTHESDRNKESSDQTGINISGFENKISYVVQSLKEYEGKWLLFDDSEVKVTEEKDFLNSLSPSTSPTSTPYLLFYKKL
Glucocorticoid receptor (Homo sapiens), sequence (P04150 whole entry, looked up): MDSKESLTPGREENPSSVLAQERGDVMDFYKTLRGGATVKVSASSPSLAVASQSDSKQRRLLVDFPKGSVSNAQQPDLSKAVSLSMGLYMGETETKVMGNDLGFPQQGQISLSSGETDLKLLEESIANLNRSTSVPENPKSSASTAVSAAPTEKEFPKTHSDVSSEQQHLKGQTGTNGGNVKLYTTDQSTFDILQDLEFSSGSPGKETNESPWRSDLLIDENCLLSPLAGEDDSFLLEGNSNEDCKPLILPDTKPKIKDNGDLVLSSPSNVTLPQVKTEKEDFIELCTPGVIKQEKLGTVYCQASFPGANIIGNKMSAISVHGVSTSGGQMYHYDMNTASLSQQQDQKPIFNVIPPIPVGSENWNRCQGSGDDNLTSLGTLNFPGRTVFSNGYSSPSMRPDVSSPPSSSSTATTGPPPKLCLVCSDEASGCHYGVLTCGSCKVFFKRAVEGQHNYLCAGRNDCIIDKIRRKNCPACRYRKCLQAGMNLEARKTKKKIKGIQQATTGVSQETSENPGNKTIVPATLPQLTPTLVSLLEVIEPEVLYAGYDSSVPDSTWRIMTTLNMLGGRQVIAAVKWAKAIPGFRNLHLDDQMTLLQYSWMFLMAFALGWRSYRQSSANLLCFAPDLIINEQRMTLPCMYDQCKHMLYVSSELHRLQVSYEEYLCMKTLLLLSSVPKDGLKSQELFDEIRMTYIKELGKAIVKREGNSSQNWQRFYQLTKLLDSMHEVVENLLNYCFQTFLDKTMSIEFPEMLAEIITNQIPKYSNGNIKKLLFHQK
Nuclear receptor ROR-gamma (Homo sapiens), sequence (P51449 whole entry, looked up): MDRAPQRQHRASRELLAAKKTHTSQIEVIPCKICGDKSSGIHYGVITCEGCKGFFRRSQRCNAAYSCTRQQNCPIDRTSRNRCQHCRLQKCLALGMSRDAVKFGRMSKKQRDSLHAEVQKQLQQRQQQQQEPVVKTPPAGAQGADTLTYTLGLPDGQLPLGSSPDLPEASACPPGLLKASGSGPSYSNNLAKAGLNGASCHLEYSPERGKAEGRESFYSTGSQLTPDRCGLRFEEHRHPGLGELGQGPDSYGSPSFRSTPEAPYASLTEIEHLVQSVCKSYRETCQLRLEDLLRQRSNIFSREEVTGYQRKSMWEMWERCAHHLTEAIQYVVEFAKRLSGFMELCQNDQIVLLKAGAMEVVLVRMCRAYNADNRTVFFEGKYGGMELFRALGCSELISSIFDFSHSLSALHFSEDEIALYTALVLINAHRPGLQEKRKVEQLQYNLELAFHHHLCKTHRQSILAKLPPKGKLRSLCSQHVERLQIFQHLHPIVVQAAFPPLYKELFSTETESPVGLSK

CC(=O)OC/C=C(\C)CCC=C(C)C
-10.2% and 0.451%: max response [4]
inactive: Potency [1] > 92 µM | Potency [2] | Potency [3] | Potency [5] | outcome [6] | Potency [7]

COc1cccc(Cn2c(=O)cnc3cnc(N(C)C)nc32)c1
inactive: Potency [8]

CCO
-20.9%: max response [4]
inactive: Potency [1] > 92 µM | Potency [9] | Potency [10] | Potency [2] | outcome [11] | Potency [3] | Potency [5] | outcome [6] | outcome [12] | Potency [13] | activation [14] -0.227% | Potency [15] | Potency [7]

CCCCOCCO
inactive: outcome [16] | Potency [2] | outcome [11] | Potency [3] | Potency [5] | outcome [6] | outcome [12] | Potency [13] | activation [14] 0.401% and -0.541% and 0.482% | Potency [15] | Potency [7]
1.73% and 13.5% and -16.7%: max response [4]

Cc1ccccc1C
-3.07% and -4.26%: max response [4]
inactive: Potency [2] | Potency [3] | Potency [5] | outcome [12] | Potency [13] | activation [14] -0.0827% and -0.301% | Potency [7] | Potency [17]

O=C(O)c1ccc(O)cc1O
inactive: Potency [18] | outcome [11] | Potency [3] | Potency [5] | outcome [6] | outcome [12] | Potency [13] | activation [14] 0.834% and -0.343% | Potency [15] | Potency [7] | Potency [17]
43.1%: max response [4]

CNc1ncncc1-c1ccccc1CN(C)C
inactive: Potency [8]

c1ccccc1
inactive: Potency [18] | Potency [9] | Potency [2] | outcome [11] | Potency [3] | outcome [6] | outcome [12] | Potency [13] | activation [14] -0.601% [middle of 4 runs] | Potency [15] | Potency [7]

Cc1c(N=C=O)cccc1N=C=O
inactive: Potency [10] | Potency [2] | Potency [3] | outcome [6] | outcome [12] | Potency [13] | activation [14] -0.751% and -0.0469% | Potency [7] | Potency [17]

C1OCOCO1
2.46%: max response [4]
active: Potency [15] 66.8 µM
inactive: Potency [1] > 92 µM | Potency [18] | Potency [9] | Potency [8] | outcome [11] | Potency [3] | Potency [5] | Potency [13] | activation [14] -1.91% | Potency [7]

O=C1CCc2ccccc2O1
inactive: Potency [3] | outcome [6] | Potency [17]

O=C(Nc1ccccc1)c1ccccc1O
active: Potency [13] 15.4 µM
-6.49%: max response [4]
inactive: Potency [5] | outcome [6] | Potency [17]

CCC(C)c1ccccc1O (configuration not stated)
-8.1% and -17.6%: max response [4]
inactive: outcome [16] | Potency [9] | Potency [10] | Potency [3] | Potency [5] | outcome [6] | outcome [12] | activation [14] 0.327% and -0.174% and -0.563% | Potency [7]

Cc1ccccc1-c1ccc2ncnc(NCCN3CCOCC3)c2c1
inactive: Potency [8]

COC(=O)c1ccc(C)cc1
inactive: outcome [16] | Potency [10] | outcome [11] | Potency [3] | Potency [5] | outcome [12] | Potency [13] | Potency [7]
-3.36% and -19.7%: max response [4]

O=c1cnc2cnc(N3CCOCC3)nc2n1Cc1cccs1
inactive: Potency [8]

C/C=C\c1ccc(OC)cc1
-7.78%: max response [4]
inactive: Potency [10] | Potency [8] | outcome [11] | Potency [5] | outcome [6] | activation [14] -0.604% | Potency [15] | Potency [7]

CC(C)(CO)C(O)C(=O)NCCCC(=O)O (configuration not stated)
inactive: Potency [8]
